Results taken from PubChem BioAssay AID651813 (National Center for Advancing Translational Sciences (NCATS), 2012).
The campaign covered roughly 2,100 compounds. About 1,100 (52%) were called active. Not shown: some 27% with an inconclusive outcome. The call rests on the fitted dose curve; in most records, active means well fitted inhibition curve with a large enough effect; inconclusive means small, poorly fitted or top-dose-only effect; inactive means no such curve, though single readings can be large or run the other way. So high a share suggests a set chosen from earlier hits. Some of the results follow.

Each molecule was assayed against DNA dC->dU-editing enzyme APOBEC-3G (Homo sapiens) (UniProt Q9HC16) (assay: qHTS for inhibitors of Vif-A3G interactions: Cherry picks counterscreen). Settings: HeLa A3G-eYFP + Vif (tagged APOBEC3G with the HIV-1 protein that degrades it), eYFP fluorescence, 24 h.
Source text: The recent discovery and characterization of host restriction factors, which provide a potent defense to invading retroviruses, has provided new targets for antiviral drug development. APOBEC3G (A3G) and APOBEC3F (A3F) are potent cytidine deaminases that block HIV-1 replication; HIV-1 expresses the Vif protein, which counteracts A3G and A3F by binding to them and inducing their proteasomal degradation. The Vif-A3G and Vif-A3F interactions provide two potential targets for development of small molecules which can interfere with the ability of Vif to degrade A3G or A3F. […] To identify inhibitors that can interfere with Vif mediated degradation of A3G and A3F, we have developed Hela cell lines that stably express A3G or A3F tagged with eYFP at the C-terminal end (A3G-eYFP or A3F-eYFP, respectively) and Vif. In the absence of an inhibitor, Vif induces degradation of A3G-eYFP and A3F-eYFP, and the cells are not fluorescent. In the presence of an inhibitor, it is expected that Vif will be unable to degrade A3G-eYFP and/or A3F-eYFP, resulting in an increase in yellow fluorescence. In this counterscreen assay, Vif A3G was screened against the cherry picks ordered from the MLSMR. NIH Chemical Genomics Center [NCGC] NIH Molecular Libraries Probe Centers Network [MLPCN] MLPCN Grant: MH093245 Assay Submitter (PI): Vinay Pathak, National Cancer Institute
A3G-Vif cells were harvested from T225 flask and resuspended in phenol free OPTI-MEM medium with 5% FBS. Then 5 uL of 140,000 cells/mL resuspended cells was dispensed into each well of low base Aurora COC 1,536-well plates (black walled, clear bottom) using a Multidrop Combi dispenser. After overnight culture at 37 deg C with 5% CO2, a total of 23 nL of compounds at 5 selected concentrations from the NPC or positive control (2 mM stock of MG132) in DMSO was transferred to each well of the assay plate using a pintool (Kalypsys, San Diego, CA), and the plates were further incubated at 37 deg C with 5% CO2 for 24 hours. After that, the plates were measured on Acumen Explorer (TTP Lab Tech). The fluorescence was detected by 488 nm/Ex and […].
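Further: hits raise yellow fluorescence by blocking Vif-driven A3G-eYFP degradation; nearly all actives have a fitted effect of over 70% in size.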
Potency means the concentration at half of the fitted maximal effect.
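Wherever max response is given: max response given as percent of control signal.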

Sequence of DNA dC->dU-editing enzyme APOBEC-3G (Homo sapiens) (Q9HC16 whole entry, looked up): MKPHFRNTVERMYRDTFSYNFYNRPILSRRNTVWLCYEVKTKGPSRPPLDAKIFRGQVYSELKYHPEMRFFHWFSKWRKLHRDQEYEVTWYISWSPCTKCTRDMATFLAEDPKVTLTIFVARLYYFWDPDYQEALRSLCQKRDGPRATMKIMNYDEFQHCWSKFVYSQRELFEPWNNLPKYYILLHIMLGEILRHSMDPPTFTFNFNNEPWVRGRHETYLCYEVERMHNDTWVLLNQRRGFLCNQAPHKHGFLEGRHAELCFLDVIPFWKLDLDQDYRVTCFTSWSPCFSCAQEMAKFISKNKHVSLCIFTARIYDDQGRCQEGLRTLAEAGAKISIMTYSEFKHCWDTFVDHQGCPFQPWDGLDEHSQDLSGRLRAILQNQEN

Structure (SMILES)	Potency	max response
CCCCNc1c(-c2ccc(SC3CCCCC3)cc2)nc2cnccn12	2.23 µM (active)	
O=C(/C=C/c1ccc(Cl)cc1)c1ccc([N+](=O)[O-])o1	12.5 µM (active)	
COc1ccc(S(=O)(=O)NCc2ccccn2)cc1NC(=O)c1ccccc1	15.8 µM (active)	
CCc1cc(/C=C/c2ccnc3ccccc23)ccc1N(C)C	20.6 µM (active)	
CCCN(CCC)c1ccc(/C=C/c2ccnc3ccccc23)cc1	14.6 µM (active)	
CN(C)c1ccc(/C=C/c2ccnc3ccccc23)cc1O	20.6 µM (active)	
Cc1ccc(C=Nc2ccccc2C(N)=O)s1	2.5 µM (active)	
COc1ccc2c(c1)N(C)/C(=C/c1cccc[n+]1C)S2	17.7 µM (active)	
Cc1ccc(/C=C2/NC(=O)N(Cc3ccccc3F)C2=O)s1	8.2 µM (active)	
Cc1cc2nc3c(=O)n(C4CCCCC4)c(=O)[nH]c3nc2cc1N	7.31 µM (active)	
COc1ccc(-n2c(O)c(/C=N/NS(=O)(=O)c3ccc(C)c([N+](=O)[O-])c3)c3ccccc3c2=O)cc1OC	4.61 µM (active)	
CCCN1CCc2c(sc(NC(=O)c3ccc(S(=O)(=O)N(C)c4ccccc4)cc3)c2C(=O)NC)C1	18.4 µM (active)	
CCCSc1nnc(N2C(=O)C(O)=C(C(=O)c3ccco3)C2c2ccccc2F)s1 (configuration not stated)		-7.3% (inactive)
CCOC1=C2CN(S(=O)(=O)c3ccc(C)cc3)[C@H](c3cccc4ccccc34)C[C@H]2C(C#N)(C#N)C(C#N)(C#N)C1		-20.1% (inactive)
CNc1ccc(/C=C/c2ccnc3ccccc23)cc1	16.4 µM (active)	
CC(=O)/C(=C\N(C)C)Sc1ccc(Cl)cc1		12% (inactive)
CCOc1ccc(C(=O)COC(=O)Cc2n[nH]c(=O)c3ccccc23)cc1	15.8 µM (active)	
COCCN1C(=O)/C(=C/c2ccc(N3CCCC3)cc2C)SC1=S	4.11 µM (active)	
CCOc1ccc(C(=O)C(CCC(CN(C)C)C(=O)c2ccc(OCC)cc2)CN(C)C)cc1 (configuration not stated)		-24.5% (inactive)
CN(C)c1ccc(/C=C(/C#N)C(=O)Nc2nc3c(s2)CCN(Cc2ccccc2)C3)cc1	0.444 µM (active)	
Cc1cc([N+](=O)[O-])ccc1-c1ccc(/C=N/NC(=O)c2ccc(Br)o2)o1	20.6 µM (active)	

Structure (SMILES)	Potency	max response
Cc1cc(N2CCN(C)CC2)ccc1NC(=O)c1c2c(nc3ccccc13)CCN(Cc1ccccc1)C2		4.5% (inactive)
COc1ccc(NC(=O)c2oc3ccc(S(=O)(=O)N4CCOCC4)cc3c2C)cc1		9.65% (inactive)
Cc1ccnc(NC(=S)NC(=O)/C=C/c2ccco2)c1	6.27 µM (active)	
CN(Cc1cnn(Cc2ccccc2)c1)C(=O)c1cccc(S(=O)(=O)N2CCOCC2)c1	11.2 µM (active)	
Cc1cc(C)c2nc(SCC(=O)N3CC(=O)Nc4ccccc43)c(C#N)cc2c1	1.4 µM (active)	
O=C(Nc1ncc(Cc2ccc(SC(F)F)cc2)s1)c1ccccc1	1.98 µM (active)	
CCN(CC)c1ccc(/C=C/c2cccc[n+]2C)c(OC)c1	7.04 µM (active)	
COc1ccc(-c2cnc3c(NC=O)cc(-c4ccccc4)cn23)cc1OC	3.14 µM (active)	
Cc1ccc(CSc2nc(-c3ccc(C(C)(C)C)cc3)nc3cc(=O)[nH]n23)cc1		28.6% (inactive)
COc1cc(/C=C2\COC/C(=C\c3cc(OC)c(OC)c(OC)c3)C2=O)cc(OC)c1OC	3.14 µM (active)	
CCS(=O)(=O)N1N=C(c2ccc(C)cc2)CC1c1cc2ccc(OC)cc2nc1Cl (configuration not stated)		-6.38% (inactive)
CC(=O)c1cccc(-c2ccnc3c2CC(C(=O)NCC2CCOCC2)O3)c1 (configuration not stated)	5.59 µM (active)	
CN1CCC(OC(=O)c2cc3cc(Cl)cc(Cl)c3oc2=O)CC1		17.4% (inactive)
Fc1cccc(Cc2c(-c3ccco3)nc3ccc(Br)cn23)c1	14 µM (active)	
CN(C)c1ccc(C2C=C(c3ccc(Cl)cc3OC(F)F)Nc3ncnn32)cc1 (configuration not stated)	15.8 µM (active)	
COc1ccc(C(=O)c2cc([N+](=O)[O-])ccc2N2CCCC2)cc1	7.04 µM (active)	
COc1ccc2nc(N3C(=O)/C(=C/c4ccccc4)NC3=S)sc2c1	11.6 µM (active)	
COc1ccc(CN(C(C)=O)c2cccc(C)c2C)cc1	17.7 µM (active)	
Cc1ccc2nc(-c3ccccn3)c(Nc3ccccc3C)n2c1		5.76% (inactive)
C[n+]1ccc(/C=C/c2c[nH]c3ccc(F)cc23)cc1	5.8 µM (active)	
COc1cc(C2Nc3ccc4ncccc4c3C3=C2C(=O)CCC3)ccc1O (configuration not stated)	14 µM (active)	

Structure (SMILES)	Potency	max response
COc1ccc(/C=C(/C(=O)c2cccs2)N2C=CC=CC2=C(C#N)C#N)cc1	15.8 µM (active)	
Cc1ccc2nc3c(cc(S(=O)(=O)c4ccccc4)c(=N)n3Cc3ccco3)c(=O)n2c1		17.8% (inactive)
N#C/C(=C/c1ccc(N2CCCCCC2)o1)c1cccc(F)c1	4.61 µM (active)	
O=C1NC(c2ccc(Br)cc2)Nc2ccccc21 (configuration not stated)	17.7 µM (active)	
COc1ccccc1-c1cc(-c2ccccc2)nc(SC(C(N)=O)c2ccccc2)c1C#N (configuration not stated)		-23.2% (inactive)
Cc1nc(C)c(C(=O)OCC(=O)Nc2ccccc2SCC#N)s1	15.8 µM (active)	
Nc1c(C(=O)Nc2ccc(F)cc2)sc2nc(-c3cccs3)cc(C(F)(F)F)c12	0.82 µM (active)	
CCN(CC)c1ccc(/C=N/NC(=O)c2ccco2)cc1	8.86 µM (active)	
COc1cccc(-c2cnc3c(NC=O)cc(-c4cc(OC)c(OC)c(OC)c4)cn23)c1	9.94 µM (active)	
Oc1ccc(-c2nc(-c3ccc(O)c(O)c3)cs2)cc1	0.994 µM (active)	
Nc1ncnc2c1ncn2[C@@H]1O[C@H](CNCc2ccc(OCc3ccccc3)cc2)[C@@H](O)[C@H]1O	12.5 µM (active)	
CCS(=O)(=O)c1nn2c(N)c(/C=C3/C=CC(=O)C(OC)=C3)c(=O)nc2s1		52.9% (inactive)
CN(C)c1ccc(/C=C(/C#N)C(=O)NCc2ccccc2)o1	1.84 µM (active)	
Cc1ccc(Cl)cc1NC(=O)Nc1cn(CC(C)C)c(=O)c2ccccc12		10.5% (inactive)
COc1ccc2oc(=O)c(-c3nc4ccccc4o3)cc2c1	10.3 µM (active)	
O=C(OCC12CC3CC(CC(C3)C1)C2)c1ccc(NCc2cc(O)ccc2O)cc1		39.2% (inactive)
O=C1c2cccc3c(N4CCCCC4)ccc(c23)C(=O)N1c1ccc(O)cc1		54.2% (inactive)
O=C(C[n+]1cccc2cc(Cl)ccc21)c1ccc(I)cc1	18.4 µM (active)	
Cc1ccc2nc(/C(C#N)=C/c3ccc(-c4ccc(C(=O)OC(C)C)cc4)o3)[nH]c2c1	3.66 µM (active)	
c1ccc(N=NC2=NN(c3ccccc3)CS2)cc1		20.9% (inactive)
